{
  "source": "PubChem BioAssay (NCATS)",
  "note": "Inconclusive results are not listed. A number with no mark means an inactive call. Calls of active or inactive are those of the source. Calls come from the whole dose curve; as a rule, active = well fitted inhibition curve with a large enough effect; inconclusive = small, poorly fitted or top-dose-only effect; inactive = flat fitted curve, though single readings scatter. Potency is the fitted concentration of half-maximal effect.",
  "data": [
    {"test": "qHTS for differential inhibitors of proliferation of Plasmodium falciparum line Dd2 (AID 1882); note: nearly all actives have a fitted effect of over 65% in size", "settings": "Potency: Plasmodium falciparum Dd2 proliferation inhibition; series mostly up to 28.7 µM; activity change, negative = inhibition: at the top concentration", "excerpt": "NIH Molecular Libraries Probe Production Network [MLPCN]\nNIH National Institute of Allergy and Infectious Diseases [NIAID]\nNIH Chemical Genomics Center [NCGC]\nAssay Provider: Xinzhuan Su, NIAID\nPlasmodium falciparum is a virulent malarial parasite that kills 1-2 million people worldwide each year. Transmitted by mosquitoes, the sporozoite form of the parasite enters the blood stream to infect hepatocytes, where they become merozoites that infect red blood cells (erythrocytes). Within erythrocytes, merozoites begin a […] cycle of growth and division, after which the parasite is released to infect new red blood cells. Gametocytes, which form within erythrocytes as well, circulate in the bloodstream and are ingested by the mosquito, thereby completing the life cycle. To profile malarial isolates for differential chemical responses and to identify inhibitors of malarial growth, an assay that measures P. falciparum growth and replication within erythrocytes was employed. This assay uses a DNA binding fluorescent dye (SYBR Green) to detect parasite DNA following cell lysis. Because mature erythrocytes lack DNA, only Plasmodium-derived DNA is detected. The P. falciparum line Dd2, derived from a malarial isolate from […], was used.\nNCGC Assay Protocol Summary:\nThe SYBR Green viability assay was adapted from a method described previously (Plouffe et al., 2008). For screening 3 ul culture medium was dispensed into 1536 well black clear bottom plates (Aurora Biotechnologies) using a Multidrop Combi (Thermo Fisher Scientific Inc.), 23 nL compounds in DMSO were added by a pin tool (Kalypsys), and 5 ul of erythrocytes infected with P. falciparum line Dd2 (0.3% parasitemia, 2.5% hematocrit final concentration) were added. The plates were incubated at 37 C in a humidified incubator in 5% CO2 for 72 h, and 2 ul lysis buffer (20 mM Tris HCl, 10 mM EDTA, […]% saponin, 1.6% triton X, 10X SYBR Green I supplied as 10,000X […] by Invitrogen) was added to each well. The plates were mixed for 25 sec with gentle shaking and incubated overnight at room temperature in the dark. The following morning, fluorescence intensity at 485(14) nm excitation and 535(25) nm emission wavelengths was measured on an EnVision (Perkin Elmer) plate reader. Plate reads were normalized relative to the control inhibitor (0.29 uM artemisinin) and vehicle (DMSO) wells present on each plate and then corrected by an algorithm using vehicle-only control plates at the beginning and end of the compound plate stack.\nPlouffe D, Brinker A, McNamara C, Henson K, Kato N, Kuhen K, Nagle A, Adrian F, Matzen JT, Anderson P, Nam TG, Gray NS, Chatterjee A, Janes J, Yan SF, Trager R, Caldwell JS, Schultz PG, Zhou Y, Winzeler EA. […] Proc Natl Acad Sci U S A. 2008, 105(26), pp 9059-64.", "units": {"activity change, negative = inhibition": "%"}, "values": [
      {"smiles": "CC(=O)NNC(=O)N1Cc2ccccc2Oc2ccc(Cl)cc21", "activity change, negative = inhibition": -0.559},
      {"smiles": "NCCCCN", "activity change, negative = inhibition": 3.6},
      {"smiles": "CC(C)Cn1c(=O)n(C)c(=O)c2[nH]cnc21", "activity change, negative = inhibition": 7.56},
      {"smiles": "COc1cc(N)c(Cl)cc1C(=O)OCCN1CCCCC1", "activity change, negative = inhibition": -17.6},
      {"smiles": "NC(N)=N[C@@H](CCC(=O)O)C(=O)O", "activity change, negative = inhibition": -0.897},
      {"smiles": "CCCn1c(=O)c2[nH]c(C3CCCC3)nc2n(CCC)c1=O", "activity change, negative = inhibition": -17.7},
      {"smiles": "CCC(=O)N1CCN(C(=O)c2ccccc2)CC1", "activity change, negative = inhibition": 0.407},
      {"smiles": "Cn1c(=O)c2[nH]c(-c3ccc(S(=O)(=O)O)cc3)nc2n(C)c1=O", "activity change, negative = inhibition": 4.1},
      {"smiles": "Cn1c(=O)c2[nH]c(C3CCCC3)nc2n(C)c1=O", "activity change, negative = inhibition": 2.28},
      {"smiles": "C=C(C)C1CC=C(C(=O)O)CC1", "note": "(stereo not given)", "activity change, negative = inhibition": 5.54},
      {"smiles": "OCC1NCC(O)C(O)C1O", "note": "(stereo not given)", "activity change, negative = inhibition": 5.09},
      {"smiles": "COc1ccc2c(c1)c(CC(=O)O)c(C)n2C(=O)c1ccccc1", "activity change, negative = inhibition": 1.67},
      {"smiles": "O=c1[nH]c2ccccc2c2ccccc12", "activity change, negative = inhibition": -14.4},
      {"smiles": "CC1=C(C(=O)O)N2C(=O)[C@@H](NC(=O)C(N)C3=CCC=CC3)[C@H]2SC1", "note": "(stereo not given in full)", "activity change, negative = inhibition": 1.13},
      {"smiles": "CN1CCN(c2nc3cc(C(F)(F)F)ccc3n3cccc23)CC1", "Potency": "8.91 µM (active)"},
      {"smiles": "CCCCCCCCCCCCCCC[C@H](O)[C@H](N)CO", "activity change, negative = inhibition": -5.12},
      {"smiles": "CC(N)=NCCCC[C@@H](N)C(=O)O", "activity change, negative = inhibition": 2.2},
      {"smiles": "Nc1ccc(N2C(=O)c3ccccc3C2=O)c(Cl)c1", "activity change, negative = inhibition": 7.67},
      {"smiles": "N[C@@H](Cc1ccc(F)cc1)C(=O)O", "activity change, negative = inhibition": -11.9},
      {"smiles": "CC(=O)NCCc1c[nH]c2ccc(O)cc12", "activity change, negative = inhibition": 0.609},
      {"smiles": "C#CC(N)CCC(=O)O", "note": "(stereo not given)", "activity change, negative = inhibition": 0.983},
      {"smiles": "COc1cc(C(O)CO)ccc1O", "note": "(stereo not given)", "activity change, negative = inhibition": -0.688},
      {"smiles": "CNC(=O)c1cc2c(cn1)[nH]c1ccccc12", "activity change, negative = inhibition": -25.8},
      {"smiles": "C=CCN1CCc2c(cc(O)c(O)c2Cl)C(c2ccccc2)C1", "note": "(stereo not given)", "Potency": "10 µM (active)"},
      {"smiles": "Nc1ccc(-c2nc3ccc(-c4nc5ccc(N)cc5[nH]4)cc3[nH]2)cc1", "Potency": "1 µM (active)"},
      {"smiles": "CSC(=N)N", "activity change, negative = inhibition": -12.5},
      {"smiles": "COc1cc(C(O)C(=O)O)ccc1O", "note": "(stereo not given)", "activity change, negative = inhibition": -3},
      {"smiles": "Nc1ccc(-c2ccc3ccccc3n2)cc1", "activity change, negative = inhibition": -17.8},
      {"smiles": "CC(N)(C(=O)O)c1ccc(C(=O)O)cc1", "note": "(stereo not given)", "activity change, negative = inhibition": 3.1},
      {"smiles": "Nc1nc2[nH]c(=O)cnc2c(=O)[nH]1", "activity change, negative = inhibition": 4.71},
      {"smiles": "CCOC(=O)C12CC1/C(=N/O)c1ccccc1O2", "note": "(stereo not given)", "activity change, negative = inhibition": -2.11},
      {"smiles": "N=S(=O)(O)Cc1noc2ccccc12", "activity change, negative = inhibition": 0.831},
      {"smiles": "CNCCNS(=O)(=O)c1cccc2cnccc12", "activity change, negative = inhibition": -10.2},
      {"smiles": "Cc1nc2c(OCc3ccccc3)cccn2c1CC#N", "activity change, negative = inhibition": -15.9},
      {"smiles": "CN[C@H](CC(=O)O)C(=O)O", "activity change, negative = inhibition": -6.95},
      {"smiles": "O=C(O)c1ccccc1Nc1ccccc1", "activity change, negative = inhibition": -7.72},
      {"smiles": "CCCn1c(=O)c2c(ncn2C)n(CCC)c1=O", "activity change, negative = inhibition": -6.1},
      {"smiles": "CCC1(O)CC2CN(CCc3c([nH]c4ccccc34)[C@@](C(=O)OC)(c3cc4c(cc3OC)N(C=O)C3[C@]45CCN4CC=C[C@@](CC)([C@@H](OC(C)=O)[C@]3(O)C(=O)OC)[C@H]45)C2)C1", "note": "(stereo not given in full)", "Potency": "0.1 µM (active)"},
      {"smiles": "Cc1nc(N=Nc2cc(S(=O)(=O)O)c3cc([N+](=O)[O-])cc(S(=O)(=O)O)c3c2)c(COP(=O)(O)O)c(C=O)c1O", "activity change, negative = inhibition": -18.3},
      {"smiles": "NC(=Nc1ccccc1)NC(=O)c1nc(Cl)c(N)nc1N", "activity change, negative = inhibition": -0.328}
    ]}
  ]
}
